The whole screen tested about 360,000 compounds, of which about 25,000 (6.9%) were called active. Where a call stands in place of a potency, no number is given. Inconclusive results (about 9%) are left out. The sample holds actives, similar compounds and a random draw of the others, so the mix is not that of the screen. The call rests on the fitted dose curve; in most records, active means well fitted inhibition curve with a large enough effect; inconclusive means small, poorly fitted or top-dose-only effect; inactive means flat fitted curve, though single readings scatter.
The compounds below were run against Luciferin 4-monooxygenase (Photinus pyralis) (UniProt P08659) (assay: qHTS profiling assay for firefly luciferase inhibitor/activator using purifed enzyme and Km concentrations of substrates (counterscreen for miR-21 project)). Details: purified FLuc, luminescence inhibition; series mostly up to 57.5 µM.
Luciferin 4-monooxygenase (Photinus pyralis), sequence (P08659 whole entry, looked up): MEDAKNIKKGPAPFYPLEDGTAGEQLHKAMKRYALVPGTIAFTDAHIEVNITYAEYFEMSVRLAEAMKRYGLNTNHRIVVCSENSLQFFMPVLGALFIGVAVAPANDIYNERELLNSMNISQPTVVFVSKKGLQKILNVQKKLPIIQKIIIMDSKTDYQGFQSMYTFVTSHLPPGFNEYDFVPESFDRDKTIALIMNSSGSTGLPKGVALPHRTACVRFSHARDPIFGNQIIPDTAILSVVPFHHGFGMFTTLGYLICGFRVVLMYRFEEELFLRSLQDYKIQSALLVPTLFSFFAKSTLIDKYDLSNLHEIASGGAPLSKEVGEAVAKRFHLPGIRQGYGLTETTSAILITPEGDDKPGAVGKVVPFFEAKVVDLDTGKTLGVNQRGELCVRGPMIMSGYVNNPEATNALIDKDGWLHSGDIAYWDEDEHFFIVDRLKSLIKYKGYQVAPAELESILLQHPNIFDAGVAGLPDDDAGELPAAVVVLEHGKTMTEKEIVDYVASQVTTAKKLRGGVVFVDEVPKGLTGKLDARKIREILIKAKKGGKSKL
Text: MLPCN Grant: 1 R21 NS059478-01 (miR-21 grant) Assay Provider: NCGC NCGC Assay Overview: Firefly (Photinus pyralis) luciferase is one of the most commonly used transcriptional reporters for a number of reasons. It is considered one of the more dynamically responsive reporters -that is, responsive to changes in reporter transcription - as it requires no post-translational modifications and is enzymatically active directly after protein synthesis (Wood, 1998). Additionally, the half-life of the luciferase protein is short relative to other reporter-gene products (Wood, 1995). Whereas reporters with long half-lives potentially allow for increased signal due to accumulation of reporter-gene product, once accumulated in the cell, dynamic changes in reporter-gene expression may be difficult to detect(Fan and Wood, 2007; Almond et al., 2004). It has been shown that wild-type P. pyralis luciferase has a half-life of approximately […] hours in mammalian cells (Thompson et al., 1991). Firefly luciferase reporter-gene assays are also generally considered one of the most sensitive assay types (Wood, 1995; Wood, 1998). Although light produced in a bioluminescence reaction is of lower intensity than that produced during fluorescence emission, this is offset by little to no background light inherent to luminescent assays. Thus the luciferase reporter can be expressed at much lower levels than fluorescent proteins while still providing robust signal. # However, it was initially observed, in 1991, by Thompson et al., that compounds that resemble the substrates of firefly luciferase (FLuc) can act as competitive inhibitors of the enzyme, and that these compounds, upon interaction with luciferase in the cell, can actually stabilize the protein and increase its half-life. Accumulated intracellular FLuc protein can be measured as an increase in luminescence signal, upon addition of detection reagents (which contain high concentrations of FLuc substrates) commonly used in high-throughput screening. In cell-based reporter gene assays that use FLuc as the reporter gene to quantitate the potential influence of a given compound against the target biology, this apparent increase in luminescence can mistakenly be interpreted as identification of a compound that is active against the target of interest. This is the case for the miR-21 FLuc reporter gene assay used to identify inhibitors of the miR-21 pathway (PubChem AID 2289) - compounds of interest will inhibit miR-21 biogenesis/expression or activity, and are identified by causing an increase in luminescence, due to increased FLuc translation. However, FLuc inhibitory compounds that stabilize the FLuc protein will give an identical read-out, making it difficult to distinguish compounds that are active against the target from those active against FLuc. Previous profiling work to determine the prevalence of compounds that affect FLuc enzymatic activity (PubChem AID 411) identified that ~3% of the MLSMR library (then at ~72K) inhibited FLuc. […] Since the MLSMR had grown to ~350K compounds, and since it was expected that a significant percentage of compounds found active in the miR-21 FLuc assay would be FLuc inhibitors, the library was screened for activity against FLuc using a biochemical assay of purified FLuc and KM concentrations of FLuc substrates (D-luciferin and ATP).
NCGC Assay Protocol Summary: Reagents: 50mM Tris acetate, pH 7.5; 10mM Mg acetate; 10uM D-luciferin (Sigma #L9504); 10uM ATP; 0.01% Tween-20; 0.05% BSA; 10nM P. pyralis luciferase (Sigma #L9506) Control compounds used were two known firefly luciferase inhibitors (compounds (2) and (5) in Auld et al., 2010), and DMSO. […]
In the case of COc1ccc(C(=O)CC2C(=O)N(C)C(=O)N(C)C2=O)cc1, the Potency is reported as “inactive”.
In the case of COC(=O)C1=C(c2cccc(OCc3ccccc3)c2)C[C@@H]2CC[C@H]1N2C(=O)NCc1ccc(Br)cc1, the Potency is reported as “inactive”.
In the case of NC(=O)Cn1cc(C(=O)c2ccccc2F)c2ccccc21, the Potency is reported as “inactive”.
CN(C)CC1CCCCC1=O (stereo not drawn) was tested, and the Potency was “inactive”.
O=C1NC(=O)N(Cc2ccco2)C(=O)/C1=C\c1ccc(-c2ccc(F)cc2)o1 was tested, and the Potency was 10.7 µM (active).
CCN1C(=O)C(=Cc2c(C)n(CC(=O)NCC3CCCO3)c3ccccc23)C(=O)N(CC)C1=S (stereo not drawn) was tested, and the Potency was “inactive”.
With O=C1NC(=O)N(c2ccccc2)C(=O)/C1=C/c1ccc([N+](=O)[O-])s1 the Potency was 26.9 µM (active).
For C[C@@]1([C@@H](NP(=O)(c2ccccc2)c2ccccc2)c2ccccc2)C[C@H]1CCO, the Potency was “inactive”.
In the case of CC/C(=N\NC(=O)c1ccccc1O)c1c(O)n(Cc2ccccc2)c(=O)[nH]c1=O, the Potency is reported as 9.53 µM (active).
O=C(CCC(=O)N1C[C@H]2C[C@@H](C1)c1cccc(=O)n1C2)NCc1ccccc1C(F)(F)F was tested, and the Potency was “inactive”.
With COC(=O)C1=C(c2ccc3ccccc3c2)C[C@@H]2CC[C@H]1N2C(=O)NCCO the Potency was “inactive”.
For O=C1NC(=O)C(C/C=C/c2ccccc2)C(=O)N1, the Potency was “inactive”.
For O=C(O)CCn1cc(C=C2C(=O)NC(=S)NC2=O)c(-c2cccc(Br)c2)n1, the Potency was 21.3 µM (active).
In the case of Cc1cc(C=C2C(=O)NC(=O)NC2=O)c(C)n1-c1ccncc1, the Potency is reported as “inactive”.
In the case of Fc1ccc(C2N3CCCN23)cc1 (stereo not drawn), the Potency is reported as “inactive”.
In the case of O=c1c2ccccc2nc(/C=C/c2ccco2)n1-c1ccccc1O, the Potency is reported as “inactive”.
In the case of CC(C)CN1CCN(Cc2ccccc2C(F)(F)F)CC1CCO (stereo not drawn), the Potency is reported as “inactive”.
In the case of Cc1cc(C)cc(NC(=S)NC2CC3CCCC(C2)N3Cc2cccs2)c1 (stereo not drawn), the Potency is reported as “inactive”.
For CCC1(C)CC(CCNCc2ccc(N(C)C)cc2)(c2ccc(F)cc2)CCO1 (stereo not drawn), the Potency was “inactive”.
In the case of c1csc(-c2nnc(COc3ccc4c(c3)OCO4)o2)c1, the Potency is reported as 19 µM (active).
With Cn1cc(C(=O)OCC(=O)N2CCCC2)c2ccccc21 the Potency was “inactive”.
With CN1CCC(OC(=O)c2cccc(F)c2)CC1 the Potency was “inactive”.
In the case of O=C1NC(=O)N(c2ccc(F)cc2)C(=O)/C1=C/c1ccc2c(c1)CCCN2Cc1ccccc1, the Potency is reported as “inactive”.
With Cc1nc2ccccn2c1P(=S)(N1CCCCC1)N1CCCCC1 the Potency was “inactive”.
For COC(=O)C1=C(c2ccc(C(C)=O)cc2)C[C@@H]2CC[C@H]1N2C(=O)NCCNC(C)=O, the Potency was “inactive”.
CC1=C(C(=O)Nc2ccccc2)S(=O)(=O)CCO1 was tested, and the Potency was “inactive”.
With CCCCCn1c(=O)c(C(=O)NCc2ccccc2)c(O)c2ccccc21 the Potency was “inactive”.
In the case of Cc1ccccc1N1C(=O)NC(=O)/C(=C\c2cc(C)n(C)c2C)C1=O, the Potency is reported as “inactive”.

— PubChem BioAssay AID588342 (National Center for Advancing Translational Sciences (NCATS), 2011)
Further: nearly all actives have a fitted effect of over 55% in size.
